Read-outs that look alike come from different tables or passages of the source.

What all share (set-up): species or system human, MV4-11 + K-562 + COLO205 + SK-N-BE2 + OVCAR-8
For one assay, the system named is AKT1. The conditions noted are these: read-out: apparent Kd, compound concentrations: 100 nM and 1000 nM (sheet 'Samples'), n = 1.
A further assay has as its system BMPR1B. The conditions noted are these: read-out: apparent Kd, n = 1.
The next assay concerns RIOK2. The conditions noted are these: read-out: apparent Kd, n = 1.
The test system of a further assay is CDK16. The conditions noted are these: read-out: apparent Kd, n = 1.
Another assay deals with CDK17. Conditions: read-out: apparent Kd, n = 1.
In a further assay the test system is CDKL5. Conditions: read-out: apparent Kd, n = 1.
A further assay has as its system EPHB6. Conditions: read-out: apparent Kd, n = 1.
The test system of the next assay is FLT4. Conditions: read-out: apparent Kd, compound concentrations: 100 nM and 1000 nM (sheet 'Samples'), n = 1.
The next assay concerns PLK4. The conditions noted are these: read-out: apparent Kd, n = 1.
The subject of the next assay is PRKD2. Conditions: read-out: apparent Kd, n = 1.
A further assay concerns T1, DJA1.
T1 construct: gene DNAJA1
Conditions: read-out: apparent Kd; compound concentrations: 100 nM and 1000 nM (sheet 'Samples'), CATDS: 0.205535073981469; n = 1.

The subject of another assay is MAP2K5. Conditions: read-out: apparent Kd, n = 1.
Another assay deals with TGFBR1. Conditions: read-out: apparent Kd, n = 1.
The next assay has as its system DDR2. Conditions: read-out: apparent Kd, n = 1.
The test system of the next assay is EPHA5. Conditions: read-out: apparent Kd, n = 1.
Another assay has as its system MAPK9. The conditions noted are these: read-out: apparent Kd, n = 1.
The next assay concerns AURKB. Conditions: read-out: apparent Kd, n = 1.
In another assay the test system is JAK2. Conditions: read-out: apparent Kd, compound concentrations: 100 nM and 1000 nM (sheet 'Samples'), n = 1.
Where [1] appears, read: compound concentrations:100 nM and 1000 nM (sheet 'Samples').

Consider `COc1ccc(Nc2nccc(N3CCC(NC(=O)Nc4ccc5c(c4)OCO5)C3)n2)cc1` (stereo not drawn) [GSK1379745A], for which the potency estimated from few doses in the assay on AKT1 (CATDS: 3.7255828319427503E-2) is 1760 nM; in the assay on BMPR1B (compound concentrations: 100 nM and 1000 nM (sheet 'Samples'), CATDS: 0.106136196425884) it was 316 nM; in the assay with RIOK2 (compound concentrations: 100 nM and 1000 nM (sheet 'Samples'), CATDS: 4.3222091528321002E-2), 1280 nM.
For the compound `CC(C)c1nc(-c2cccc(NS(=O)(=O)c3ccccc3)c2)c(-c2ccnc(Nc3ccc4c(c3)CN(C)CC4)n2)s1` [GSK1649598A], the potency estimated from few doses with CDK16 (compound concentrations: 100 nM and 1000 nM (sheet 'Samples'), CATDS: 3.5928247701673299E-2) is 112 nM; in the assay on CDK17 (compound concentrations: 100 nM and 1000 nM (sheet 'Samples'), CATDS: 3.3819881865538602E-2) it was 124 nM; in the assay on CDKL5 (compound concentrations: 100 nM and 1000 nM (sheet 'Samples'), CATDS: 3.80366995063171E-2), 101 nM; in the assay with EPHB6 (compound concentrations: 100 nM and 1000 nM (sheet 'Samples'), CATDS: 1.8057075383437201E-2), 489 nM; in the assay with FLT4 (CATDS: 1.55100813228086E-2), 772 nM; in the assay with PLK4 (compound concentrations: 100 nM and 1000 nM (sheet 'Samples'), CATDS: 4.8867140762819797E-2) it was 66.8 nM. In addition, the potency estimated from few doses in the assay with PRKD2 (compound concentrations: 100 nM and 1000 nM (sheet 'Samples'), CATDS: 5.2743679485786801E-2) was 59.3 nM.
Turning to `COc1cc(Nc2nccc(N3CCC(NC(=O)c4cccc(C#N)c4)C3)n2)cc(OC)c1OC` (stereo not drawn) [GSK1379751A], the potency estimated from few doses in the assay with DJA1 was 817 nM.
`COc1cccc(-n2ncc3c(N/N=C/c4ccc(C(=O)NCCN(C)C)cc4)ncnc32)c1.Cl` [GW784307A]: the potency estimated from few doses with BMPR1B (compound concentrations: 100 nM and 1000 nM (sheet 'Samples'), CATDS: 3.8430447981996803E-2) is 486 nM; in the assay on CDK16 (compound concentrations: 100 nM and 1000 nM (sheet 'Samples'), CATDS: 2.5546052944154699E-2), 2020 nM; in the assay with CDKL5 (compound concentrations: 100 nM and 1000 nM (sheet 'Samples'), CATDS: 0.115641908649272) it was 49.3 nM; in the assay on MAP2K5 (compound concentrations: 100 nM and 1000 nM (sheet 'Samples'), CATDS: 2.4851428787040001E-2) it was 2320 nM; in the assay with TGFBR1 (compound concentrations: 100 nM and 1000 nM (sheet 'Samples'), CATDS: 3.91809843911003E-2), 460 nM.
For the compound `COc1cc2nccc(Nc3ccc(Oc4ccccc4)cc3)c2cc1OC.Cl` [GI261656A], in the assay on MAP2K5 (compound concentrations: 100 nM and 1000 nM (sheet 'Samples'), CATDS: 9.9796697062305095E-2), the potency estimated from few doses was 95.6 nM.
As to `CN1CCN(Cc2cccc(-c3ccc4c(Nc5ccc(Oc6ccccc6)cc5)ccnc4c3)c2)CC1` [GW578342X], the potency estimated from few doses in the assay on MAP2K5 (compound concentrations: 100 nM and 1000 nM (sheet 'Samples'), CATDS: 0.10104411833730501) is 640 nM.
Consider `CNc1nccc(-c2c(-c3ccc(F)cc3)ncn2C2CCN(C)CC2)n1` [SB-222903], for which the potency estimated from few doses is 625 nM in the assay with DDR2 (setting [1]), 465 nM in the assay with EPHA5 (setting [1]) and 462 nM in the assay on MAPK9 (setting [1]).
With `COc1ccc(-c2nc3n(c2-c2ccncc2)CCC3)cc1.COc1ccc(-c2nc3n(c2-c2ccncc2)CCC3)cc1.O=S(=O)(O)O.O=S(=O)(O)O` [SKF-104493-B2], in the assay on AKT1 (CATDS: 9.7335035775878098E-2), the potency estimated from few doses was 2500 nM.
As for `COc1cc2ncn(-c3cc(OCc4cccs4)c(C(N)=O)s3)c2cc1OC` [GSK312948A], the potency estimated from few doses with MAP2K5 (setting [1]) is 461 nM.
As for `Cl.Cn1c(=O)c(Cc2ccc(F)cc2F)cc2cnc(NC3CCOCC3)nc21` [RO3308757-001], the results for the potency estimated from few doses in the assay on EPHA5 (setting [1]), with MAPK9 (setting [1]) and in the assay on PLK4 (setting [1]) were 399 nM, 1030 nM and 963 nM, respectively.
Consider `Fc1ccc(-c2c(-c3ccncc3)[nH]c3nccnc23)cc1` [RO1155697-000], for which the potency estimated from few doses in the assay with DDR2 (setting [1]) is 886 nM; with MAPK9 (setting [1]), 368 nM; in the assay with PRKD2 (setting [1]) it was 962 nM; with TGFBR1 (setting [1]) it was 1950 nM.
In the case of `Cn1cc(-c2cnc(N)c3c(-c4ccc5c(c4)CCN5C(=O)Cc4ccccc4)csc23)cn1` [GSK2593074A], the potency estimated from few doses with AURKB (setting [1]) is 692 nM; in the assay on EPHB6 (setting [1]), 151 nM; in the assay with MAP2K5 (setting [1]), 979 nM.
Turning to `Cc1cc(O)cc(C)c1/C=C/c1cncc(-c2nn[nH]n2)c1.Cl` [GW441806A], the potency estimated from few doses is 1670 nM with EPHB6 (compound concentrations: 100 nM and 1000 nM (sheet 'Samples'), CATDS: 4.3077369875392603E-2); 387 nM in the assay on JAK2 (CATDS: 7.0798034106367105E-2); 1310 nM with MAP2K5 (compound concentrations: 100 nM and 1000 nM (sheet 'Samples'), CATDS: 4.6114067598033499E-2).
Turning to `COc1cc(/C=N/Nc2ncnc3[nH]ncc23)ccc1O` [GW578748X], the potency estimated from few doses with RIOK2 (setting [1]) was 1600 nM.
`COc1cccc(-c2c[nH]c3c(N/N=C/c4ccncc4)ncnc23)c1` [GW814408X]: the values for the potency estimated from few doses with BMPR1B (setting [1]) and with CDKL5 (setting [1]) were 612 nM and 1300 nM, respectively.
As to `Cn1cc(-c2ccc3c(c2)CCN3C(=O)Cc2cccc(Cl)c2)c2c(N)ncnc21` [GSK2606590A], the potency estimated from few doses in the assay on AURKB (compound concentrations: 100 nM and 1000 nM (sheet 'Samples'), CATDS: 0.34532909823612901) was 968 nM.
For `Cc1ccc(O)cc1Nc1ccnc2ccc(C(C)(C)C)cc12` [GW856805X], the potency estimated from few doses with EPHA5 (compound concentrations: 100 nM and 1000 nM (sheet 'Samples'), CATDS: 8.5514092870098604E-2) was 16.4 nM.
For `N#Cc1cccc(Nc2nccc(-c3cnn4ncccc34)n2)c1` [GW778894X], the potency estimated from few doses is 13 nM with CDK16 (setting [1]), 44.8 nM with CDK17 (setting [1]), 6.82 nM in the assay with CDKL5 (setting [1]) and 75.3 nM in the assay with RIOK2 (setting [1]).
As for `O=S(=O)(c1ccc(-c2ccnc3[nH]ccc23)cc1)N1CCCC1` [GSK846226A], the potency estimated from few doses in the assay with RIOK2 (setting [1]) was 2220 nM.
Turning to `CC(=O)c1c(-c2ccncc2)[nH]c(-c2ccncc2)c1C` [GW493036X], the potency estimated from few doses in the assay on CDKL5 (setting [1]) is 1670 nM.
Regarding `CN(C)Cc1ccc(-c2ccc3c(Nc4ccc(Oc5ccccn5)cc4)ccnc3c2)o1` [GW567148X], the potency estimated from few doses in the assay with AURKB (compound concentrations: 100 nM and 1000 nM (sheet 'Samples'), CATDS: 1.8860841823088701E-2) was 1200 nM; in the assay with EPHA5 (compound concentrations: 100 nM and 1000 nM (sheet 'Samples'), CATDS: 2.06539246385424E-2), 902 nM; in the assay on EPHB6 (compound concentrations: 100 nM and 1000 nM (sheet 'Samples'), CATDS: 1.6574994682998501E-2), 1960 nM; with JAK2 (CATDS: 5.6320908598955097E-2) it was 121 nM; in the assay with MAP2K5 (compound concentrations: 100 nM and 1000 nM (sheet 'Samples'), CATDS: 0.100463270176777), 51.4 nM; with PLK4 (compound concentrations: 100 nM and 1000 nM (sheet 'Samples'), CATDS: 1.8058867791982399E-2), 1390 nM.
Consider `COc1cc2ncn(-c3cc(OCCCc4ccccc4)c(C(N)=O)s3)c2cc1OC` [GSK205189A], for which the potency estimated from few doses in the assay with EPHA5 (setting [1]) is 720 nM; with PLK4 (setting [1]), 1240 nM.
Consider `CNC(=O)c1ccccc1Nc1nc(Nc2cccc(CS(C)(=O)=O)c2)ncc1C.O=CO` [GSK1520489A], for which the potency estimated from few doses is 22.6 nM in the assay on AURKB (compound concentrations: 100 nM and 1000 nM (sheet 'Samples'), CATDS: 5.1121534714452903E-2); 288 nM in the assay on BMPR1B (compound concentrations: 100 nM and 1000 nM (sheet 'Samples'), CATDS: 1.50633752553141E-2); 443 nM in the assay with DDR2 (compound concentrations: 100 nM and 1000 nM (sheet 'Samples'), CATDS: 1.3086276372357399E-2); 127 nM with FLT4 (CATDS: 2.0677135389333402E-2); 917 nM in the assay on JAK2 (CATDS: 1.0777709602795499E-2); 1170 nM in the assay on MAPK9 (compound concentrations: 100 nM and 1000 nM (sheet 'Samples'), CATDS: 1.0219205948468601E-2). The potency estimated from few doses with PLK4 (compound concentrations: 100 nM and 1000 nM (sheet 'Samples'), CATDS: 5.6526690593712202E-2) was 19.3 nM; in the assay on TGFBR1 (compound concentrations: 100 nM and 1000 nM (sheet 'Samples'), CATDS: 9.4696036955239198E-3) it was 1790 nM.

(Values after article PMC11062922 (Nature Chemical Biology, 2023).)
